# Results as given in PubChem BioAssay AID504336 (NMMLSC, 2011).
# Values without a mark were called inactive.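 Rule for the calls: active = compounds whose GFP signal falls below 65% of the DMSO control level; inconclusive = fewer than 70 yeast cells counted in the well; inactive = the rest.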
# Test: TOR branch reporter RPL19A-GFP response – cell-based, S. cerevisiae, third cherry pick, flow cytometry, confirmation (AID 504336);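 note: median GFP fluorescence of all gated yeast cells by flow cytometry; ratio of well median fluorescence to plate mean of DMSO wells with DMSO = 100%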
# Settings: S. cerevisiae RPL19A-GFP strain, 3 h, at 10 µM, active compounds read low
row,SMILES,GFP response relative to DMSO [%]
1,CN(C)C(=O)Oc1ccnc2cc(Cl)ccc12,102
2,CN(C)C(=O)Oc1ccc(Cl)c2cccnc12,101
3,Cc1ccc2c(c1N)C(=O)c1ccccc1C2=O,101
4,CN1CCN(c2ncnc3ccc(Br)cc23)CC1,99.3
5,C/C(O)=C(\C#N)C(=O)Nc1cc(Br)ccc1Br,97.5
6,CCN1CCN(c2ncnc3ccc(Br)cc23)CC1,100
